# Bioassay records (PubChem BioAssay)
# CYP2C19 activ: activators of human cytochrome P450 2C19 | P33261 | recombinant CYP2C19, luciferin-H EGE luminescence; stronger effect = higher value; 0 = fully inhibited enzyme, 1 = untreated enzyme | activation factor at 5 µM | 96,000 tested, under 10 active;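 active = activation factor of at least 2 at 5 µM in the primary screen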;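 note: 0 = wells with 2.5 mM tranylcypromine and 1 = vehicle-only wells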
# sEH inh: inhibitors of human soluble epoxide hydrolase; P34913; recombinant human sEH enzymatic activity assay; inhibition, % at 2 µM; 91,000 tested, 0.34% active; in the data active = inhibition above about 80%
# CYP2C9 inh: inhibitors of human CYP2C9 | CYP2C9 Supersomes, luciferin-H conversion, luminescence | 96,000 tested, 20% active | inhibition, % at 5 µM | P11712 | AID 777;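 active = blocking of liver enzyme CYP2C9 beyond about 50% at 5 µM, limit read from the data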
# Target sequence (P11712 whole entry, looked up): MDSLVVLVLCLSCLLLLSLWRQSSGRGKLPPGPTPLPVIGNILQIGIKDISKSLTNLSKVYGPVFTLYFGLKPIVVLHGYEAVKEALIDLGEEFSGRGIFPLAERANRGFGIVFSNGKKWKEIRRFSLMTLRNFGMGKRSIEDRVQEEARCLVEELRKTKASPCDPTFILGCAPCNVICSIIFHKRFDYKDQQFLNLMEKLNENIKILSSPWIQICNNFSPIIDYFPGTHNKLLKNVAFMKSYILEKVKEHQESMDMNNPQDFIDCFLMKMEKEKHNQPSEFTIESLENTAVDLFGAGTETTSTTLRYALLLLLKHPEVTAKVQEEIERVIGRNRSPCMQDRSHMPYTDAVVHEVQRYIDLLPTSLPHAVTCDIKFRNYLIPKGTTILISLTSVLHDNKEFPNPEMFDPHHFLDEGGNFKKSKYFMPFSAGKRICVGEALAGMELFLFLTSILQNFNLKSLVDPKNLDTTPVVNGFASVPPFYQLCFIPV
# sEH activator: soluble epoxide hydrolase (human) activation; P34913; AID 717; 91,000 tested, 0.04% active; purified human sEH enzymatic activity, activator screen; activation, % at 2 µM; in the data active = activation above about 37%
# CYP2C9 act: increases human cytochrome P450 2C9 activity. recombinant CYP2C9, luciferin-H conversion, luminescence; stronger effect = higher value; factor 1 = untreated enzyme, 0 = blocked. activation factor at 5 µM. 96,000 tested, 1.4% active;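 active = activation factor of 2 or more for CYP2C9 at a 5 µM dose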;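 note: 0 = sulfaphenazole-blocked wells and 1 = vehicle-only wells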
# CYP2C19 inhib: human CYP2C19 inhibition; 96,000 tested, 21% active; CYP2C19 Supersomes, luciferin-H EGE luminescence, 30 min; inhibition, % at 5 µM; P33261;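 active = CYP2C19 inhibition above a set limit at 5 µM in the primary screen, cut at about 50% in these data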;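 note: plate controls were negative control wells for no effect and 2.5 mM tranylcypromine positive control for full effect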
# * = called active by the depositor; . = no result given. This is a sample that favours compounds with a hit; in the whole collection about 27% have one here.
SMILES,CYP2C19 activ,sEH inh,CYP2C9 inh,sEH activator,CYP2C9 act,CYP2C19 inhib
Cc1cc(=S)[nH]c2ccccc12,1,-8.0,-16.5,11.3,1.2,4.0
CCCN(CCC)C(C(=O)Nc1cccc(OC)c1)c1ccccc1 (stereo unspecified),0.1,1.9,88.8*,2.1,0.1,88.3*
NS(=O)(=O)c1ccc(CNC(=O)c2ccc(Br)o2)cc1,1.1,-12.1,-9.0,9.9,1.1,-13.3
COc1ccc(NC(=O)C(NS(=O)(=O)c2ccc3c(c2)CCCN3C(C)=O)C(C)C)c(OC)c1 (stereo unspecified),0.9,.,64.5*,.,0.4,12.5
N#Cc1nc(COc2cccc(Cl)c2)oc1NCc1ccco1,0.5,-15.8,84.7*,14.3,0.2,50.4*
COc1ccc(S(=O)(=O)N2CCC(C(=O)Nc3ccc(OC)c(OC)c3)CC2)cc1C,.,-10.0,.,7.3,.,.
COc1ccc(Cc2nc(-c3cccs3)no2)cc1OC,0.2,-1.8,65.1*,-0.8,0.3,78.0*
CCCCCCCCCC(=O)N/N=C(\C)c1cccnc1,.,49.4,.,-48.2,.,.
CCOC(=O)N1CCC(N2Cc3cccc(C(=O)NCc4ccccn4)c3C2=O)CC1,0.3,-8.1,94.9*,8.7,0.1,73.9*
Cc1ccc(-c2cnc(NC(=O)c3cccc(Br)c3)s2)c(C)c1,1,-7.4,33.4,9.9,0.7,-2.9
O=C(c1cc2nc(-c3cccs3)cc(C(F)(F)Cl)n2n1)N1CCCc2ccccc21,0.7,-4.3,89.3*,2.2,0.1,32.0
Cc1ccc(C)c(N2CCN(C(=O)C3CCN(S(=O)(=O)c4cccc5nsnc45)CC3)CC2)c1,0.6,-2.5,49.0,0.1,0.5,40.2
Cc1ccc(S(=O)(=O)CNC(=S)c2cccc(C)c2)cc1,0.1,-5.3,-90.1,5.0,1.9,94.4*
O=C(Nc1ccc(N2CCCC2)cc1)c1ccc(Br)o1,0.4,14.0,10.1,-14.4,0.9,60.9*
CC(Oc1ccc(Cl)cc1Cl)C(=O)N/N=C1\CCCc2ccccc21 (stereo unspecified),0.6,7.1,60.4*,-4.9,0.4,42.9
Cc1onc(-c2ccccc2Cl)c1C(=O)Nc1ccccc1N1CCOCC1,0.4,-1.8,68.8*,1.7,0.3,61.3*
COCCNC(=O)CN(Cc1ccc(Cl)cc1)S(C)(=O)=O,0.8,-0.5,-12.4,-1.5,1.1,16.0
COc1cc(C(=O)NNC(=O)NC2CCCCC2)cc(OC)c1OC,0.9,-5.5,-1.9,8.4,1,12.6
O=C(CNCc1ccco1)Nc1ccccc1-n1cccc1,.,10.2,.,-11.7,.,.
O=C(Nc1ccc(Br)c(Cl)c1)C1CC1,0.7,1.5,7.9,-0.3,0.9,25.5
Cc1cc(C(C#N)c2cccc(Cl)c2)n2ncnc2n1 (stereo unspecified),0.7,9.0,-30.8,-7.3,1.3,28.9
Cn1c(CCCNC(=O)c2ccccc2)nc2ccccc21,0.7,0.8,-138.5,-0.7,2.4*,32.2
COc1cc(NC(=O)CS(=O)(=O)c2ccc(C)cc2)cc(OC)c1OC,0.3,6.9,19.6,-3.8,0.8,73.4*
O=C(Nc1ccc(NC(=O)c2cccs2)cc1)c1ccc(Br)o1,0.9,7.9,14.6,-5.9,0.9,6.5
Cc1ccc(C(=O)NC(=S)Nc2cccc3c(C)cc(C)nc23)cc1,0.9,-15.4,10.5,13.7,0.9,9.3
SMILES,CYP2C19 activ,sEH inh,CYP2C9 inh,sEH activator,CYP2C9 act,CYP2C19 inhib
COc1ccc(-c2nc(C#N)c(NCC3CCCO3)o2)cc1OC (stereo unspecified),0.3,-12.4,70.8*,11.1,0.3,67.1*
CSc1ccc(C2C(C#N)=C(N)Oc3cc4c(cc32)OCO4)cc1 (stereo unspecified),0.9,-14.3,23.1,13.5,0.8,8.2
CCOC(=O)c1cc2sc(C)cc2n1C(C)C(=O)OCC (stereo unspecified),0,-14.6,54.5*,17.8,0.5,95.4*
CN(/C(=N\S(=O)(=O)c1ccccc1)C(F)(F)F)c1ccccc1,0.7,-13.4,-2.6,13.6,1,28.8
CCCC(=O)N(c1ccc2oc(=O)sc2c1)S(=O)(=O)c1cccs1,0,1.8,70.9*,-1.6,0.3,99.2*
O=C(OCc1ccc(F)cc1)c1ccc2c(c1)-c1ccccc1C2=O,1,-17.6,14.8,16.7,0.9,1.5
O=C(NCc1ccc(Cl)cc1)c1noc2c1CCCC2,0.4,.,78.0*,.,0.2,64.0*
CC(C)(C)c1cc(C(=O)N2CCN(c3ncccn3)CC2)ccn1,0.9,-2.3,9.8,7.5,0.9,11.3
COc1ccc(CNC(=O)c2ccc(S(=O)(=O)N3CCCC3)cc2)cc1OC,1,15.5,48.3,-12.9,0.5,4.1
O=C(Nc1cccc(O)c1)c1cc(-c2ccco2)on1,0.8,-22.5,-104.0,18.9,2*,16.0
Cc1ccc(C(=O)CSC2=C(C#N)C(c3ccco3)CC(=O)N2)c(C)c1 (stereo unspecified),0.5,-14.4,98.2*,16.0,0,48.7
CCn1c(=O)c(C(=O)CN(C)Cc2cccc(OC)c2OC)c(N)n(Cc2ccccc2)c1=O,0.3,-21.0,33.9,18.7,0.7,67.4*
O=c1oc2c(CN3CCCCCC3)c(O)ccc2cc1-c1nc2ccccc2[nH]1,0.9,.,18.6,.,0.8,11.3
CN=C1SC(CC(=O)Nc2ccccc2F)C(=O)N1C (stereo unspecified),1,.,-28.4,.,1.3,-4.8
Cc1nnc(SC(C)C(=O)Nc2ccc(S(=O)(=O)N3CCCCCC3)cc2)s1 (stereo unspecified),0.7,-3.0,44.1,4.6,0.6,25.1
c1ccc(-c2nc3nonc3nc2-c2ccccc2)cc1,0.3,-5.8,23.7,6.2,0.8,66.0*
COc1ccc(NS(=O)(=O)c2ccc3c(c2)n(C)c(=O)n3C)cc1,0.7,3.8,74.1*,-5.7,0.3,27.1
CCn1nc(C)c(NS(=O)(=O)c2ccccc2)c1C,0.2,7.2,11.4,-8.9,0.9,85.0*
COCCN1C(=O)C(CC(=O)Nc2ccc(C(=O)O)cc2)SC1=Nc1ccccc1 (stereo unspecified),1.1,.,2.9,.,1,-13.6
COc1ccc(-c2csc(NC(=O)CSc3nc(C)cs3)n2)cc1,.,2.0,.,0.5,.,.
C=CCOC(=O)C(C#N)c1nc2ccccc2nc1N1CCC(C(=O)OCC)CC1 (stereo unspecified),0.7,.,56.0*,.,0.4,26.1
Cc1ncc([N+](=O)[O-])n1CCOC(=O)Nc1ccc(Cl)c(Cl)c1,0.5,5.9,28.1,-3.6,0.7,45.1
CCOC(=O)C1CCN(c2nc3ccccc3nc2C(C#N)C(=O)OCCOC)CC1 (stereo unspecified),0.3,12.2,49.9,-9.8,0.5,66.2*
O=C(NCc1cccnc1)c1noc2c1CCCC2,0.3,.,-7.5,.,1.1,66.8*
COc1ccc(CCNS(=O)(=O)c2cccc(C)c2)cc1OC,0,0.2,89.0*,-2.6,0.1,97.5*
